# Reference: article PMC4552634, “A New Set of Chemical Starting Points with Plasmodium falciparum Transmission-Blocking Potential for Antimalarial Drug Discovery” (PLoS ONE, 2015)
# Like-named read-outs stand apart in the source and are kept apart here. Out of some 13,000 compounds screened, about 3,200 (25%) showed an effect of 50% or more. The list shows a part of the results.
# Tested on: P. falciparum stage V gametocytes
# Design: BacTiter-Glo ATP luminescence viability of purified stage V gametocytes in 384-well plates, per cent inhibition versus DMSO
# Settings: 48 h, 5 µM, inhibitor
SMILES,% Inhibition [%],% Inhibition (% Inhibition) [%]
O=C(c1cc(-c2ccccc2O)on1)N1CCN(C(c2ccccc2)c2ccccc2)CC1 [TCMDC-125470],18.53,
CC1(C)CC2CC(C)(CN2C(=O)c2cc(C(C)(C)C)nn2Cc2ccccc2)C1 (centres unmarked) [TCMDC-133777],-28.49,
O=C(CCC1CCCCC1=O)c1ccccc1 (centres unmarked) [TCMDC-125845],5.946,
CCCCCCCN1CC[C@@H](CCCc2ccnc3ccc(OC)cc23)[C@@H](CNC)C1 [TCMDC-139875],105.4,
COc1ccc(/C=C/C(=O)Nc2ccc(-c3ccncc3)cc2)cc1CCCN(C)C [TCMDC-132082],72.07,
CC1=C(C(=O)Nc2ccccc2)C(c2ccc([N+](=O)[O-])cc2)n2ncc(C(=O)Nc3ccccc3)c2N1 (centres unmarked) [TCMDC-125283],50.23,
CC1(C)N=C(N)NC(Nc2ccc(Cl)cc2)=N1 [TCMDC-124268],26.51,
Cc1ccc(CNC(=O)[C@H](Cc2ccccc2)Nc2ccnc(NCC3CCCCC3)n2)cc1 [TCMDC-134709],-30.11,
COCCNCc1ccc(-c2cccc(CN(C(=O)NCCc3ccccc3)C3CCN(Cc4ccccc4)CC3)c2)cc1 [TCMDC-140616],102.8,
COc1ccc(Nc2nccc(-c3c(-c4cccc(NC(=O)c5c(F)cccc5F)c4)nn4ccccc34)n2)cc1Cl [TCMDC-135970],-50.42,
Cc1cc(C(=O)NC2CCN(Cc3ccccc3)CC2)ccc1-c1nc2ccc(C(F)(F)F)cc2[nH]1 [TCMDC-140120],-4.747,
O=C(NC1CCC(CN2CCC(c3c[nH]c4ccccc34)CC2)CC1)c1cc(-c2ccccc2Cl)oc1C(F)(F)F (centres unmarked) [TCMDC-140358],4.446,
Cc1cc(OCC2CCN(c3ccc(C(=O)NC4CC4)cn3)CC2)ccc1F [TCMDC-134031],14.38,
COc1cc(NCC(O)CNc2cc(OC)c3ccccc3n2)nc2ccccc12 [TCMDC-139360],55.11,
Cc1ccc2[nH]c3c(NCCCN4CCOCC4)ncnc3c2c1 [TCMDC-124068],-37.8,
COc1ccc(CNCc2ccc(-c3cccc(-c4nc5ccc(C(F)(F)F)cc5[nH]4)c3)cc2)cc1 [TCMDC-132731],-22.42,
CCN(CC)C(=O)c1cnc(-c2ccccc2)nc1Oc1cccc(Cl)c1 [TCMDC-124780],14.15,
Cc1nc(N=C(N)N)nc2cc3c(cc12)CCC3 [TCMDC-141187],84.12,
N=c1sc2ccccc2n1CC(O)c1ccc(Cl)c(Cl)c1 (stereo not drawn) [TCMDC-124031],27.67,
CCNc1cc(C(=O)N[C@@H](Cc2ccccc2)[C@H](O)CNC2CCC(C(C)(C)C)CC2)cc(N2CCCC2=O)c1 (some centres unmarked) [TCMDC-138903],47.86,
Cc1ccc2[nH]c3c(NCCCN(C)C)ncnc3c2c1 [TCMDC-124580],4.888,
CCCCNCc1ccc(-c2nc(CN(CCCn3ccnc3)C(=O)C3COc4ccccc4O3)cs2)cc1 (centres unmarked) [TCMDC-141702],64.34,

SMILES,% Inhibition [%],% Inhibition (% Inhibition) [%]
O=C(Nc1ccc(N2CCC(Nc3ccccn3)CC2)cc1)c1cnc(Cl)c(Cl)c1 [TCMDC-134629],28.05,
CCN(CC)C(C)(C)CN(Cc1ccc(-c2ccc(C(F)(F)F)cc2)cc1)C(=O)Cn1c(CCc2cccc(F)c2F)nc(=O)c2ccccc21 [TCMDC-141049],64.05,
Cc1nc2c(=O)sc3ccccc3c2n1Cc1ccccc1 [TCMDC-125754],-11.8,
Cc1cccc(CC(N)=NCCCCCCN=C(N)Cc2cccc(C)c2)c1 [TCMDC-138135],-14.49,
O=C(NC(Cc1ccccc1)C(=O)O)c1cc(=O)c2ccccc2o1 (centres unmarked) [TCMDC-131318],3.006,
O=C(Nc1cccnc1)c1cc(-c2cc(Cl)ccc2O)n[nH]1 [TCMDC-125322],-15.69,
c1ccc(CNCc2cccc(-c3csc(-c4nc5ccccc5[nH]4)c3)c2)cc1 [TCMDC-132715],-5.062,
Nc1cccc(CNCc2cccc(-c3cccc(-c4nc5ccc(F)cc5[nH]4)c3)c2)c1 [TCMDC-132941],-20.24,
O=C(Nc1ccc(OC2CCN(Cc3ccsc3)C2)c(Cl)c1)c1ccco1 (centres unmarked) [TCMDC-133950],41.88,
Cc1cccc(C)c1OC(=O)CSc1nnc(-c2ccccc2O)o1 [TCMDC-125733],-18.5,
CC1(C)N=C(N)N=C(N)N1OCC1COc2ccccc2O1 (stereo not drawn) [TCMDC-131585],1.956,
COc1ccc2nccc(N3CCC(NCCNCc4cc5c(cn4)OCCO5)C3)c2n1 (stereo not drawn) [TCMDC-134650],71.62,
CC1CCC(NCc2ccc3c(CNC4CCC(C)CC4)c(O)ccc3c2O)CC1 (stereo not drawn) [TCMDC-137587],-63.23,
CCC(CC)n1cc2c(ccc3nc(N)nc(N)c32)n1 [TCMDC-138019],-28.37,
O=C(NCCCCN1CCCC2c3ccc(O)cc3CCC21)c1ccc(-c2ccccc2)cc1 (centres unmarked) [TCMDC-139083],,-83.61
Cc1cc(C(=O)CN2C(=O)NC3(CCCc4ccccc43)C2=O)c(C)n1Cc1ccco1 (centres unmarked) [TCMDC-124502],2.781,
CN(C)CCN(C)Cc1cccc(-c2ccc3c(Nc4ccc(F)cc4Cl)ccnc3c2)c1 [TCMDC-138416],87.2,
CCN(Cc1ccccc1)C1CCN(Cc2cc(Br)ccc2O)CC1 [TCMDC-123661],1.171,
Cc1cccc2[nH]c(-c3cccc(-c4cccc(NC(=O)Nc5cccc(C#N)c5)c4)c3)nc12 [TCMDC-133194],-35.1,
O=C(Nc1ccc2c(c1)CCC2)N[C@H]1CCN(CCCCCNC(=O)C2CC2c2ccc(Cl)c(Cl)c2)C1 (some centres unmarked) [TCMDC-136264],5.581,
Cc1nc(-c2ccc(-c3ccc(C(=O)Nc4ccc(I)c(OCC5CCCN5C)c4)cc3)c(C)c2)no1 (stereo not drawn) [TCMDC-139110],-18.97,
Cc1noc(C)c1-c1cccc(CNCc2ccc(-c3ccc(-c4nc5cc(F)ccc5[nH]4)s3)cc2)c1.O=C(O)C(F)(F)F [TCMDC-133054],12.51,

SMILES,% Inhibition [%],% Inhibition (% Inhibition) [%]
CCCc1cc(C(=O)N[C@@H](Cc2ccccc2)[C@H](O)CNC2CCOCC2)c(F)c(N2CCCCS2(=O)=O)c1 [TCMDC-135445],21.51,
Cc1cc(NCCC(=O)NCc2cccc(F)c2)nc(Nc2ccccc2)n1 [TCMDC-134730],9.488,
O=C(C=Cc1cccs1)Nc1ccc(-c2nc3ccccc3[nH]2)cc1 [TCMDC-123926],-97.24,
CC(C)c1cccc(OCC2CCN(c3ncc(C(=O)Nc4ccccc4)cc3Cl)CC2)c1 [TCMDC-134262],5.5,
O=C(c1cc(C(=O)Nc2ccccc2F)c(=O)n(-c2ccccc2F)c1)c1cc(Cl)ccc1O [TCMDC-123625],90.03,
O=C(/C=C/c1ccc(F)cc1)NC1CCC(CCN2CCc3ccc(-n4cccn4)cc3CC2)CC1 (stereo not drawn) [TCMDC-140323],-53.18,
COc1ccc2nccc([C@@H](O)CN3CCC(NCc4nc5c(cc4Cl)SCC(=O)N5)C(F)C3)c2c1 (some centres unmarked) [TCMDC-141679],,-19.09
CCCc1cn2c3c(cc(C(=O)N[C@@H](Cc4ccccc4)[C@H](O)CNC4CCCCC4)cc13)N(C)S(=O)(=O)CC2 [TCMDC-135771],15.59,
CCc1c(CCNCCCCCCNCCc2ccc([N+](=O)[O-])cc2)ccc(O)c1O [TCMDC-132067],69.46,
Cc1cccc2nc(-c3ccc(-c4cccc(C(=O)NCCc5cn(C)cn5)c4)s3)[nH]c12 [TCMDC-132498],-19.19,
COc1cc(-c2nc(-c3ccccc3)c(-c3ccccc3)[nH]2)ccc1OCCN(C)C [TCMDC-137716],-85.41,
COc1cccc2c(C)cc(NCc3ccc(Cl)cc3)nc12 [TCMDC-125774],-17.6,
Cc1sc(N2CCCCC2)nc1C(=O)Nc1ccc(F)cc1C(F)(F)F [TCMDC-134301],-22.08,
Cc1nc(-c2nc(N3CCOCC3)ncc2-c2ccsc2)sc1C [TCMDC-125356],0.6256,
Nc1ncc(Cc2ccc3c(ccc4ccccc43)c2)c(N)n1 [TCMDC-137874],19.52,
CCCCCCCCCN(CCC)C(=O)[C@@H]1OC(C(=O)OC(c2ccccc2)c2ccccc2)=C[C@H](NC(=O)OC(C)(C)C)[C@H]1NC(C)=O [TCMDC-132020],-25.5,
COc1cc(NC(=O)c2cc([N+](=O)[O-])ccc2NC(=O)CNC2CCCC(C)C2C)cc(OC)c1 (centres unmarked) [TCMDC-125300],-31.14,
Cc1cc(N[C@@H](Cc2ccccc2)C(=O)NCCOc2ccccc2)nc(NCCc2cccs2)n1 [TCMDC-134813],64.23,
CC(=O)Nc1ccc(OCCCN(Cc2ccccc2OC(F)(F)F)c2ccc(C(F)(F)F)c(C#N)c2)c(Cl)c1 [TCMDC-132789],32.58,
COc1cccc2cc(C(=O)N[C@@H](CC(C)C)C(=O)N[C@H](/C=N/NC(=O)c3ccccc3)Cc3cnc[nH]3)oc12 [TCMDC-135820],40.86,
CC(C)c1sc(N2CCN(C)CC2)nc1C(=O)Nc1ccc(F)cc1C(F)(F)F [TCMDC-134300],32.87,
